Assay results: PubChem BioAssay (Tox21)
Several values for one entry are separate records, joined by “and”; a condition that tells them apart may be missing. Identical values can stand only once. Inconclusive results are not listed. More than one record can exist for a structure, and the calls need not agree. Activity calls are given as the source filed them. Unless noted, calls come from the whole dose curve.

Key:
[1] = target: Gonadotropin-releasing hormone receptor (Homo sapiens) (UniProt P30968); experiment: Human gonadotropin-releasing hormone receptor (GnRHR) small molecule agonists, calcium flux assay in GnRHR-HEK293 cells (AID 1920063); note: nearly all actives have a fitted effect of over 35% in size; note: potency is the fitted concentration of half-maximal effect
Chain of Gonadotropin-releasing hormone receptor (Homo sapiens) (P30968 whole entry, looked up): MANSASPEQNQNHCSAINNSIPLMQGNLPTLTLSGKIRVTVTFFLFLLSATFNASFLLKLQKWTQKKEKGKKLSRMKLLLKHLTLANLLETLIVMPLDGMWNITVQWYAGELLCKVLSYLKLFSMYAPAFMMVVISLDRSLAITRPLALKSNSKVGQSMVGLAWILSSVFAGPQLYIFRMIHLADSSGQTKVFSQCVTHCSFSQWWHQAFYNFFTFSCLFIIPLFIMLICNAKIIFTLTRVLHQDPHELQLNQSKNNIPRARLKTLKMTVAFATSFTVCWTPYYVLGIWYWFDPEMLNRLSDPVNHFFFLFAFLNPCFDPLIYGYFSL
Summary of the method: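 GnRHR-HEK293, 1500 cells/well, 18 h 37 C/5% CO2; Ca dye 1 h 37 C; cpd pinned (DMSO), agonist mode; kinetic FL 480/540, 3 min, 1 s reads; 15 conc, n=3.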

[2] = target: KiSS-1 receptor (Homo sapiens) (UniProt Q969F8); experiment: Human kisspeptin (KISS1R) small molecule agonists, calcium flux assay in KISS1R-HEK293 cells (AID 1920064; active = well fitted activation curve with a large enough effect in the repeat runs)
Chain of KiSS-1 receptor (Homo sapiens) (Q969F8 whole entry, looked up): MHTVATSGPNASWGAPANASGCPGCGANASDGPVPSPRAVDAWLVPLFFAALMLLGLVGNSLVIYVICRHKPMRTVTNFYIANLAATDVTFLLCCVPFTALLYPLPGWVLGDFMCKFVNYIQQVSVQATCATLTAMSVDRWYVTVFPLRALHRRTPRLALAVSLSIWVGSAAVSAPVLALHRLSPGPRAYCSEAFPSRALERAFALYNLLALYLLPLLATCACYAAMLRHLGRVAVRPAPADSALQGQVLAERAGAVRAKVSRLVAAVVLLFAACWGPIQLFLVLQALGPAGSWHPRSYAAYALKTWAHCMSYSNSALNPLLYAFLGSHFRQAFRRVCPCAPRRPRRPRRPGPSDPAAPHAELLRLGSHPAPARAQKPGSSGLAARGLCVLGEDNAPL
Summary of the method: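 Stable human KISS1R HEK293 line; 18 h plating, 37 C/5% CO2; calcium dye 1 h 37 C; compound pin transfer; kinetic fluorescence Ex/Em 480/540, 3 min.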

[3] = G protein-coupled receptor (GPCR) small molecule agonists, calcium flux assay: HEK293 wild type cell line counter screen (AID 1920065)
Summary of the method: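 Kinetic fluorescence at Ex/Em 480/540, recorded every second over 3 min, served as the read-out after compound addition. Each compound was tested at 15 concentrations in triplicate on cells pre-loaded with calcium dye for 1 h.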

[4] = p53 small molecule agonists, cell-based qHTS assay with human liver microsomes: qHTS cell viability counter screen (AID 1963579); note: nearly all actives have a fitted effect of over 45% in size; note: potency is the fitted concentration of half-maximal effect
Summary of the method: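 Seed p53RE-bla cells at 4,000 per well; incubate 5 h at 37 C; add compound, human liver microsomes and NADPH; incubate 16 h at 37 C; add CellTiter-Glo; after 30 min at room temperature, read luminescence.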

[5] = p53 small molecule agonists, cell-based qHTS assay with rat liver microsomes: qHTS cell viability counter screen (AID 1963580); note: nearly all actives have a fitted effect of over 45% in size; note: potency is the fitted concentration of half-maximal effect
Summary of the method: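 p53RE-bla HCT-116 cells were exposed 16 h at 37 C to compounds with rat liver microsomes (0.5 mg/mL) and NADPH (0.5 mg/mL). Viability was measured in the same wells as ATP content by CellTiter-Glo luminescence.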

[6] = p53 small molecule agonists, cell-based qHTS assay: qHTS cell viability counter screen (AID 1963581); note: nearly all actives have a fitted effect of over 45% in size
Summary of the method: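 HCT-116 p53RE-bla cells, 4,000/well, plated 5 h before compound pin transfer; 16 h at 37 C; bla substrate 2 h RT; then CellTiter-Glo, 30 min RT, luminescence.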

[7] = target: 5-hydroxytryptamine receptor 2A (Homo sapiens) (UniProt P28223); experiment: 5-hydroxytryptamine receptor 2A (HTR2A) small molecule antagonists, cell-based qHTS assay (AID 1963586); note: nearly all actives have a fitted effect of over 45% in size; note: potency is the fitted concentration of half-maximal effect
Chain of 5-hydroxytryptamine receptor 2A (Homo sapiens) (P28223 whole entry, looked up): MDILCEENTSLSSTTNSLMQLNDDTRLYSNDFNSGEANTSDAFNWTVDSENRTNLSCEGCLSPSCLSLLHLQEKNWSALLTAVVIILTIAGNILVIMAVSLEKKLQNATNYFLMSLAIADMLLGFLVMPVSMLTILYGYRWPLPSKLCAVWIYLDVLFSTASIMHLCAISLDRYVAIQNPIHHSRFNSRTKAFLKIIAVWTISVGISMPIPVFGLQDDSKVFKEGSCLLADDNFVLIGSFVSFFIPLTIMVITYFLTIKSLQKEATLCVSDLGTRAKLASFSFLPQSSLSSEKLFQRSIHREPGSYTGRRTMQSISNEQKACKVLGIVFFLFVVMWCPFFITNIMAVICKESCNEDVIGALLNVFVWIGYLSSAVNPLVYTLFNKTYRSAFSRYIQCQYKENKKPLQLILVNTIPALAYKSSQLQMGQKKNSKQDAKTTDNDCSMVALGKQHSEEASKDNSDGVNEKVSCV
Summary of the method: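 Antagonist-mode intracellular calcium assay: DOI (4 nM) added after 5 min compound pre-incubation at room temperature to dye-loaded HTR2A-CHO cells. Fluorescence followed for 3 min, sampled every second.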

[8] = target: 5-hydroxytryptamine receptor 2A (Homo sapiens) (UniProt P28223); experiment: 5-hydroxytryptamine receptor 2A (HTR2A) small molecule agonists, cell-based qHTS assay (AID 1963587); note: nearly all actives have a fitted effect of over 30% in size
Summary of the method: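 CHO cells stably expressing human HTR2A, plated 18 h, loaded with calcium dye 1 h at 37 C. Agonist mode: compounds added and intracellular calcium fluorescence recorded kinetically for 2 min at 1 sec intervals.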

[9] = target: Muscarinic acetylcholine receptor M1 (Homo sapiens) (UniProt P11229); experiment: Cholinergic receptor muscarinic 1 (CHRM1) small molecule antagonists, cell-based qHTS assay (AID 1963588); note: nearly all actives have a fitted effect of over 40% in size
Chain of Muscarinic acetylcholine receptor M1 (Homo sapiens) (P11229 whole entry, looked up): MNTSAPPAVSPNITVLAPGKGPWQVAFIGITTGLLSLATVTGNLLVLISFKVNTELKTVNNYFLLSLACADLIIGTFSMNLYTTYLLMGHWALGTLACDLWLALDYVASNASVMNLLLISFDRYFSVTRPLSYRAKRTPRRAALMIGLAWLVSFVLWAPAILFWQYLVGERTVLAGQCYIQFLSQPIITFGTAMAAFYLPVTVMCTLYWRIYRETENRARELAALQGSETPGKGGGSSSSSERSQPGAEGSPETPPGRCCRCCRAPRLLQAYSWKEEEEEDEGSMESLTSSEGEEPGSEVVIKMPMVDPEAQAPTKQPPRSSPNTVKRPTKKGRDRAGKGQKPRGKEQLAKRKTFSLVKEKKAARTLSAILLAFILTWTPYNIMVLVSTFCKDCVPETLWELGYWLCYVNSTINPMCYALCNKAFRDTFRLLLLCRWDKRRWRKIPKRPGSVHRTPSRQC
Summary of the method: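 CHRM1-CHO calcium-flux assay, antagonist mode. Cells were seeded 18 h, dye-loaded 1 h at 37 C and given compound for 5 min at RT, then acetylcholine was added at 50nM. FDSS fluorescence was read 3 min; 15 concentrations, three runs.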

[10] = target: Muscarinic acetylcholine receptor M1 (Homo sapiens) (UniProt P11229); experiment: Cholinergic receptor muscarinic 1 (CHRM1) small molecule agonists, cell-based qHTS assay (AID 1963589); note: nearly all actives have a fitted effect of over 35% in size
Summary of the method: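 Human M1 in stable CHO line; 18 h plating, 1 h dye load 37 C; cpd added (agonist mode); Ca2+ fluorescence kinetic read, 1 s intervals; 15 conc, 3 runs.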

[11] = cAMP Responsive Elements (CRE) small molecule agonists, cell-based qHTS assay (AID 1963590)
Summary of the method: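 HEK 293T CRE-bla, 2,000 cells/well, 18 h preincubation 37 C/5% CO2; cpds (DMSO) pinned, 3 h; LiveBLAzer B/G FRET substrate, 2 h RT.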

[12] = cAMP Responsive Elements (CRE) small molecule antagonists, cell-based qHTS assay (AID 1963591; active = well fitted inhibition curve with a large enough effect in the signal ratio in the repeat runs, not every such curve was filed as active; the % refers to the signal ratio)
Summary of the method: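 Beta-lactamase reporter read by FRET substrate (LiveBLAzer B/G) after 2 h at room temperature. CRE-bla HEK293T cells had received compound plus 0.25 uM (final) NKH477 for 3 h at 37 °C.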

[13] = target: Beta-2 adrenergic receptor (Homo sapiens) (UniProt P07550); experiment: Adrenergic beta2 receptor (ADRB2) small molecule antagonists, cell-based qHTS assay (AID 1963592); note: series mostly up to about 92 µM; nearly all actives have a fitted effect of over 50% in size
Chain of Beta-2 adrenergic receptor (Homo sapiens) (P07550 whole entry, looked up): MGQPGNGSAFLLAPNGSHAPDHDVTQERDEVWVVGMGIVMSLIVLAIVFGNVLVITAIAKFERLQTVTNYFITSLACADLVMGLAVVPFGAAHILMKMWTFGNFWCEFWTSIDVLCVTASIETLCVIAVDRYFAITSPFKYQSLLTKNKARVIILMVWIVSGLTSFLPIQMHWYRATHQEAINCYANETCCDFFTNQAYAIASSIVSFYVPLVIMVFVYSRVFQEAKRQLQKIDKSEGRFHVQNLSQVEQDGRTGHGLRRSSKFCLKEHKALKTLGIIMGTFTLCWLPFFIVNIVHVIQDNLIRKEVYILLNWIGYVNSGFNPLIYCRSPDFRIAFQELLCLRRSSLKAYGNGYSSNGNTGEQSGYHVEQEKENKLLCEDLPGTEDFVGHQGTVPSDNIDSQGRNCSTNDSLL
Summary of the method: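 Cells (CHO, stable ADRB2 overexpression) incubated 18-20hr at 37C; compounds added from DMSO; agonist mix (1nM isoproterenol, 100uM IBMX, 25uM Ro-20-1724) added; 0.5hr RT; d2-cAMP and anti-cAMP-cryptate added; 1hr RT; 665/615 nm read.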

[14] = target: D(2) dopamine receptor (Homo sapiens) (UniProt P14416); experiment: Dopamine D2 receptor (DRD2) small molecule agonists, cell-based qHTS assay (AID 1963594); note: nearly all actives have a fitted effect of over 35% in size
Chain of D(2) dopamine receptor (Homo sapiens) (P14416 whole entry, looked up): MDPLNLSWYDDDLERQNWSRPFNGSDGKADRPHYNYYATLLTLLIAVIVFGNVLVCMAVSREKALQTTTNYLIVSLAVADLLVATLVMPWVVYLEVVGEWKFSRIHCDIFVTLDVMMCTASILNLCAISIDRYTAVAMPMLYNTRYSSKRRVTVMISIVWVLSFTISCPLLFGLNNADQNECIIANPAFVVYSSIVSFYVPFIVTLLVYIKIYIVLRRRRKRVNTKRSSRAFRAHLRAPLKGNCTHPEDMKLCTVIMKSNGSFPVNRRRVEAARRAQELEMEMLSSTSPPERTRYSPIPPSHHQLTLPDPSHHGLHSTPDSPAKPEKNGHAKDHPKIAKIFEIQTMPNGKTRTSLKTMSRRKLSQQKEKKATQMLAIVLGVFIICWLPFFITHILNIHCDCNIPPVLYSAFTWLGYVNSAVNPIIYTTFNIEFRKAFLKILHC
Summary of the method: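 HEK293 cells stably expressing human DRD2, pre-treated with PDE inhibitor Ro20-1724 (0.1 mM final) and compound 10 min at room temperature, then stimulated with NKH477 (200nM […]) for 30 min. cAMP read by HTRF (665/620 nm).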

[15] = target: D(2) dopamine receptor (Homo sapiens) (UniProt P14416); experiment: Dopamine D2 receptor (DRD2) small molecule antagonists, cell-based qHTS assay (AID 1963595; active = well fitted inhibition curve with a large enough effect in the signal ratio in the repeat runs, with a control signal flat; the % refers to the signal ratio; note: potency is the fitted concentration of half-maximal effect)
Summary of the method: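 HEK293 cells stably expressing DRD2, preincubated with 0.1 mM Ro20-1724 and compounds 10 min, were stimulated with 200 nM NKH477 plus 12 nM quinpirole for 30 min at room temperature; cAMP measured by HTRF (665/620 nm).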

[16] = Nuclear factor erythroid 2-related factor 2/antioxidant responsive element (Nrf2/ARE) small molecule agonists: luciferase reporter gene qHTS assay in human keratinocytes (AID 1919969); note: nearly all actives have a fitted effect of over 35% in size; note: potency is the fitted concentration of half-maximal effect
[17] = p53 small molecule agonists, cell-based qHTS assay with human liver microsomes (AID 1963577)
Summary of the method: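 Cells carrying a p53-responsive bla reporter were rested 5 h (37 C, 5% CO2) before compound transfer. Human liver microsomes plus NADPH, 0.5 mg/mL final apiece, supplied metabolism during the 16 h 37 C exposure.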

[18] = p53 small molecule agonists, cell-based qHTS assay with rat liver microsomes (AID 1963578)
Summary of the method: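 Fluorescence from a beta-lactamase reporter under a p53 response element was measured after cells had been incubated 16 h at 37 C with test compound and rat liver microsomes plus NADPH (0.5 mg/mL final each).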

[19] = p53 small molecule agonists, cell-based qHTS assay (AID 1963582; active = well fitted activation curve with a large enough effect in the signal ratio in the repeat runs, not every such curve was filed as active; the % refers to the signal ratio)
Summary of the method: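 Reporter line: p53RE-bla. Pre-incubation 5 h, 37 C, 5% CO2; compound (DMSO, pin tool) 16 h, 37 C; B/G FRET substrate 2 h RT; fluorescence intensity read.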

[20] = target: Beta-2 adrenergic receptor (Homo sapiens) (UniProt P07550); experiment: Adrenergic beta2 receptor (ADRB2) small molecule agonists, cell-based qHTS assay (AID 1963593);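 note: CHO cells stably overexpressing human ADRB2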
Summary of the method: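 CHO cells stably over-expressing ADRB2 were plated overnight at 37C, then dosed with compounds plus a stimulation mix containing 100uM IBMX and 25uM Ro-20-1724 for 0.5hr at room temperature. cAMP was measured by HTRF competition, 1hr.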

Measured: Potency

CC1CCC(C(C)C)C(O)C1 (stereo not drawn)
not listed: [16] | [17] | [18] | [19] | [20]
inactive: all other assays above

CC(O)Cn1cnc2c1c(=O)n(C)c(=O)n2C (stereo not drawn)
not listed: [2]
inactive: all other assays above

CCCCCCCCS
not listed: [3] | [20]
inactive: all other assays above

CC(O)CCCCn1c(=O)c2c(ncn2C)n(C)c1=O (stereo not drawn)
not listed: [3] | [9] | [20]
inactive: all other assays above

NC(=O)NNc1ccccc1
not listed: [9] | [11] | [16]
inactive: all other assays above

CN1CCCC1=O
not listed: [2] | [8] | [16] | [19]
inactive: all other assays above

Cn1c(=O)c2c(ncn2C)n(C)c1=O
not listed: [1] | [7] | [8] | [9] | [10] | [16] | [20]
inactive: all other assays above

CCCCCCCCCC/C=C/C#N
not listed: [1] | [20]
inactive: all other assays above

CSc1ccc2c(c1)N(CCC1CCCCN1C)c1ccccc1S2 (stereo not drawn)
40.6 µM (active) and inactive: [5]
45.6 µM (active) and inactive: [4]
inactive: [16] | [2] | [3] | [17] | [18] | [6] | [13] | [20] | [14]

[Cl][Eu]([Cl])[Cl]
not listed: [13] | [14] | [15] | [16] | [18] | [20]
inactive: all other assays above

CCCCOCCCC
not listed: [2]
inactive: all other assays above

CSc1nnc(C(C)(C)C)c(=O)[nH]1
not listed: [3] | [5] | [20]
inactive: all other assays above

Cc1c(N)cccc1C(F)(F)F
not listed: [12] | [16] | [20]
inactive: all other assays above

CN(C1CCCCC1)S(=O)(=O)c1ccccc1N
active: [7] 37.5 µM
not listed: [1]
inactive: all other assays above

CC[C@H](C)[C@@H](C(=O)O)n1sc2ccccc2c1=O
active: [16] 54.5 µM
not listed: [1] | [15] | [18] | [20]
inactive: all other assays above

CC(C)(C)NCC(O)c1ccc(O)c(CO)c1 (stereo not drawn)
inactive: [16] | [3] | [6] | [19] | [14]
active: [1] 30.1 nM | [15] 962 nM and 750 nM
